The list is not random: actives were taken first. Their share in the collection is about 6.7%.
Pf Dd2 growth: inhibitors of Plasmodium falciparum Dd2 growth; P. falciparum Dd2 growth, SYBR Green, 72 h; stronger effect = lower value; activity change, % at 10 µM; 94,000 compounds, 2.3% hits; AID 1159554; in the data active means activity change below about -80%
C diff HTS: blocks growth of Clostridium difficile | Clostridium difficile clinical isolate growth, OD600, 24 h; stronger effect = lower value | growth activity, negative = inhibition, % at 16 µg/mL (by protocol) | 86,000 compounds, 0.25% hits | AID 1259249;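 active means mean growth activity at or below -80% and every replicate also at or below -80%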;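 further: 0% = DMSO wells and -100% = levofloxacin 16 µg/mL wells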
T cruzi growth-1: inhibitors of T. cruzi proliferation. T. cruzi beta-gal in NIH3T3, GalScreen luminescence, 90 h. inhibition, % at 8.34 µM. 77,000 compounds, 5.9% hits;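 active means mean inhibition above about 93%, with at least 55% of replicates each passing it, limit read from the data, passing the limit was not always enough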
T cruzi growth-2: blocks T. cruzi growth in NIH3T3 host cells. 5,600 compounds, 72% hits. T. cruzi beta-gal in NIH3T3, GalScreen luminescence, 90 h. shares compounds with T cruzi growth-1. inhibition, % at 8.35 µM;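 active means mean replicate inhibition above about 95% and at least 55% of replicates individually reaching it, limit read from the data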
T cruzi growth-3: blocks T. cruzi growth in NIH3T3 host cells. shares compounds with T cruzi growth-1. inhibition, % at 2.09 µM. AID 651740. T. cruzi beta-gal in NIH3T3, GalScreen luminescence, 90 h. 5,600 compounds, 21% hits;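 active means mean inhibition above about 95%, with at least 55% of replicates also reaching it, limit read from the data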;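 further: plate controls were neutral control median for no effect and positive control median for full effect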
NIH3T3 tox: NIH/3T3 (mouse) viability loss; shares compounds with T cruzi growth-1; NIH/3T3 viability, CellTiter-Glo ATP luminescence, 90 h; cytotoxicity (signal decrease), % at 8.35 µM; 5,600 compounds, 14% hits; AID 651742;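 active means mean signal decrease across replicates above about 35% based on untreated-well scatter, with enough replicates individually passing, limit read from the data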;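 further: 0% = median of neutral control wells and 100% = median of positive control wells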
NIH3T3 tox 2: NIH/3T3 (mouse) viability loss; shares compounds with T cruzi growth-1; NIH/3T3 viability, CellTiter-Glo ATP luminescence, 90 h; inhibition, % at 24.9 µM; 5,600 compounds, 56% hits;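 active means mean loss of cell viability signal at or above a set limit, and enough replicates individually reaching it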;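 further: 0% = median of neutral control wells and 100% = median of positive control wells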
The depositor's hits bear a star; u = inconclusive; x = no result given.

SMILES	Pf Dd2 growth	C diff HTS	T cruzi growth-1	T cruzi growth-2	T cruzi growth-3	NIH3T3 tox	NIH3T3 tox 2
COCC(=O)Nc1ccc2c(c1)C(=O)N(C)C[C@@H](OC)[C@@H](C)CN(Cc1cccc(F)c1)[C@H](C)CO2	-14.8	x	-1.3	x	x	x	x
C[C@@H]1CN([C@H](C)CO)S(=O)(=O)c2ccc(C#Cc3ccc(F)cc3)cc2O[C@@H]1CN(C)C(=O)NC1CCCC1	-49.8	15.9	113.7*	u	84.5	14.1	104.0*
C[C@H](NC(=O)C[C@H]1CC[C@@H](NC(=O)C2CCC2)[C@H](CO)O1)c1ccccc1	19.3	x	18.2	x	x	x	x
COc1ccc(CN(C)C[C@H]2Oc3c(NS(=O)(=O)c4cn(C)cn4)cccc3C(=O)N([C@@H](C)CO)C[C@H]2C)cc1	26.6	-2.8	9.2	x	x	x	x
Cc1noc(C)c1NC(=O)N(C)C[C@@H]1Oc2c(NS(=O)(=O)c3c(C)noc3C)cccc2C(=O)N([C@@H](C)CO)C[C@@H]1C	27.6	0.1	15.9	x	x	x	x
CN1C(=O)c2cc(NS(=O)(=O)c3ccc(Cl)cc3)ccc2OC[C@H]2O[C@@H](CC(=O)N3CCc4ccccc4C3)CC[C@H]21	-56.4	-2.5	49.1	x	x	x	x
C[C@H]1CN([C@@H](C)CO)C(=O)c2c(c3ccccc3n2C)-c2ccccc2CO[C@H]1CN(C)C(=O)C1CC1	26.5	-7.6	81.4	x	x	x	x
CCCC#Cc1ccc([C@H]2[C@@H](CO)N3CCCCN(Cc4cccnc4)C[C@@H]23)cc1	-57.2	3.1	109.5*	100.9*	83.5	42.6*	78.3*
Cc1ccc(S(=O)(=O)N(C)C[C@@H]2Oc3ccc(NC(=O)CCCCCC(=O)Nc4ccccc4N)cc3C(=O)N([C@@H](C)CO)C[C@H]2C)cc1	-60.5	-2.7	x	x	x	x	x
C[C@H](CO)N1C[C@H](C)[C@H](CN(C)C(=O)Nc2cccc3ccccc23)OCCCC[C@H](C)Oc2ccc(NC(=O)Nc3cccc4ccccc34)cc2C1=O	5.7	x	27.4	x	x	x	x
C[C@@H]1CN([C@H](C)CO)C(=O)c2cc(N(C)C)ccc2O[C@@H]1CN(C)Cc1ccc(C(=O)Nc2ccccc2N)cc1	-69.6	4.7	103.1*	89.8	81.3	73.9*	93.6*
CC(C)NC(=O)N1[C@@H](CO)[C@@H](c2ccccc2)C12CN(C(=O)CN(C)C)C2	-18.2	-1.5	x	x	x	x	x
C[C@@H]1CCCCO[C@H](CN(C)C)[C@H](C)CN([C@@H](C)CO)C(=O)c2cc(NC(=O)c3ccncc3)ccc2O1	26.6	-4.6	32.4	x	x	x	x
C[C@@H]1CN([C@H](C)CO)C(=O)c2cc(NC(=O)Nc3ccc4c(c3)OCO4)ccc2O[C@@H]1CN(C)Cc1ccc(C(=O)Nc2ccccc2N)cc1	-78.1	0.8	63.5	x	x	x	x
N#Cc1ccc(-c2ccc3c(c2)[C@H]2[C@H](CCN2C(=O)C2CC2)[C@@H](CO)N3)cc1	16.3	-4.6	104.7*	u	69.5	-1.9	31.7*
C[C@@H]1CN([C@H](C)CO)C(=O)c2ccccc2-c2ccccc2CO[C@H]1CN(C)S(=O)(=O)c1cccs1	13.9	-0.6	u	89.3	15.5	20.8	u
C[C@@H]1CCCCO[C@@H](CN(C)C(=O)C2CCCCC2)[C@H](C)CN([C@H](C)CO)C(=O)c2cc(NC(=O)Nc3ccccc3)ccc2O1	-50.4	0.9	70.3	x	x	x	x
C[C@@H]1CN([C@@H](C)CO)C(=O)c2cc(NC(=O)Nc3ccc(F)cc3)ccc2O[C@@H](C)CCCCO[C@@H]1CN(C)Cc1ccc(C(F)(F)F)cc1	-76.4	x	101.4*	104.6*	114.0*	21.2	2.9
O=C(Nc1ccc(F)cc1)N1CCCCN2[C@@H](CO)[C@@H](c3ccc(C#Cc4ccccn4)cc3)[C@@H]2C1	-50.6	32.0	110.2*	103.2*	97.0*	15.7	35.5*
C[C@@H]1CN([C@@H](C)CO)C(=O)c2cc(N(C)C)ccc2O[C@@H](C)CCCCO[C@H]1CN(C)Cc1ccccc1	-17.3	2.2	99.3*	100.5*	71.1	14.5	-0.1
COc1ccc2c3c([nH]c2c1)[C@H](CO)N(CC1CC1)CC31CN(C(=O)C2CCOCC2)C1	-29.0	-6.2	x	x	x	x	x
O=C(c1ccc2c(c1)OCO2)N1CC[C@H]2[C@H](CO)Nc3ccc(-c4ccc(F)cc4)cc3[C@H]21	-10.5	0.0	-0.1	x	x	x	x
C[C@@H]1CN([C@@H](C)CO)S(=O)(=O)c2ccc(C3=CCCCC3)cc2O[C@H]1CN(C)C(=O)C1CCCCC1	-46.3	2.3	117.8*	104.1*	45.4	9.2	96.4*
